# Screens: PubChem BioAssay, National Center for Advancing Translational Sciences (NCATS)
# Hits are enriched below; roughly 2.9% of the tested compounds scored in any of these assays.
# IP6K1 inh – blocks human inositol hexakisphosphate kinase 1 | Q92551 | IP6K1 kinase, ADP-Glo luminescence, 2 h; hits give low values | activity change, % (series mostly up to about 58 µM) | hit rate 0.81% among 140,000; in the data active = activity change below about -25%; note: % is set by controls: 0 for no effect and ±100 for the full control effect
#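 ADP-Glo luminescence measures ADP made by human IP6K1 during a 2 h RT reaction with ATP/IP6 (mix at 1.3 mM/130 uM); top library doses 57.5 and 19.1 uM final.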
# HEK293 viab – cell viability loss counter-screen; HEK-293-SNCA-luc viability, GF-AFC fluorescence, 24 h; Potency, µM (series often up to 57.1 µM), without a hit: at the top dose activity change, negative = cytotoxicity, most hits filed as cytotoxic; hit rate 0.12% among 150,000;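 note: potency is the fitted concentration of half-maximal effect; 0% = DMSO-treated cells and -100% = medium-only wells without cells; nearly all actives have a fitted effect of over 30% in size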
#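 HEK-293-SNCA-luc cells (1500/well) plated 24 h, then exposed 24 h to a dilution series; GF-AFC added 30 min at 37C, fluorescence 405/540 nm; normalised to medium-only and DMSO wells, Hill fit.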
# KDM5B inh – blocks human KDM5B histone demethylase activity. hit rate 2.6% among 220,000. Potency, µM (top dose mostly 57.7 µM), usual class: inhibitors. KDM5B demethylase, FDH-coupled NADH fluorescence (FDH is formaldehyde dehydrogenase); note: potency is the fitted concentration of half-maximal effect; 0% is about no effect; nearly all actives have a fitted effect of over 70% in size
#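 Compound dilutions met 200 nM (final) KDM5BΔAP for 10 min at room temperature before substrate addition. The substrate mix held 12.5 µM H3K4me3 with cofactors 25 µM α-ketoglutarate and 50 µM Fe²⁺. NADH signal gain over 30 min defined activity.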
# SNCA expr inh – reduces expression of the alpha-synuclein gene; HEK-293 SNCA-luciferase knock-in, luminescence, 24 h; hit rate 0.17% among 140,000; AID 1671194; Potency, µM (highest dose often 57.2 µM), for inactives: at the top dose activity change, negative = inhibition, most hits filed as inhibitors;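 note: potency is the fitted concentration of half-maximal effect; plate controls were DMSO cells for no effect and cell-free wells for full effect; nearly all actives have a fitted effect of over 45% in size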
# An asterisk follows results filed as active; i = inactive; ? = inconclusive; / = no result given; [ ] = remark or other dose. Unless noted, calls come from the whole dose curve; as a rule, active = well fitted curve in the direction sought with a large enough effect; inconclusive = small, poorly fitted or top-dose-only effect, or another doubt; inactive = no such curve, though single readings can be large; an effect the other way counts as inactive or inconclusive.
SMILES,IP6K1 inh,HEK293 viab,KDM5B inh,SNCA expr inh
Cn1ccc2c(C(=O)NCc3cccnc3)nc(-c3ccccc3C#N)cc21,-7,-19%[87.6 µM],13µM*,16%[87.6 µM]
CC(C)(C)C(=O)N[C@H]1CO[C@H]2[C@@H]1OC[C@@H]2Nc1nccc(-c2cccc(C#N)c2)n1,-8,-1%[87.6 µM],?,6%[87.6 µM]
Cc1noc(C)c1-c1cc(-c2ccccc2O)cn2cncc12,-6,2%[87.6 µM],i,-12%[87.6 µM]
CCOc1ccc(-c2cc3c(=O)n(CCNC(=O)Cc4cccs4)ccn3n2)cc1,-9,-13%,32µM*,30%
COC(=O)c1ccc(COC(=O)c2oc3ccccc3c2COC(C)C)o1,/,/,i,/
COc1cc(N2CC(C(=O)Nc3c(C)nn(C)c3C)CC2=O)cc(OC)c1OC (centres undefined),/,/,i,/
CCCNC(=O)N1CCn2nc(C(O)c3ccccc3)cc2C1 (centres undefined),18,-4%,i,15%
CC(C)(C)c1nc(C(=O)N2CCN(c3ncccn3)CC2)n2ccccc12,-11,1%,79µM*,16%
COCc1ccc2c(c1)c(OC(C)(C)C(=O)NC1CCC(O)CC1)nn2Cc1ccccc1 (centres undefined),9,3%,25µM*,-2%
Nc1ccc2ncnc(N3CCCCC3)c2c1,4,-12%,28µM*,?
O=C(O)[C@H](Cn1ccc(=O)[nH]c1=O)NC1CCCCC1,8,9%[87.6 µM],i,16%[87.6 µM]
COC(=O)[C@@H]1Cc2c([nH]c3ccccc23)[C@H]2C[C@@H](NCc3ccccc3)C[C@@H](c3ccccc3F)N21,-12,-27%,4.5µM*,?
COCCN[C@@H]1C[C@@H]2c3[nH]c4ccccc4c3C[C@@H](C(=O)OC)N2[C@H](c2ccc(F)c(F)c2)C1,-2,-8%,13µM*,3%
CCN(CC)C(=O)c1sc2c(c1C)c(=O)n(Cc1ccccc1)c(=O)n2CC(=O)Nc1ccc(OC)cc1,28,-6%,i,-6%
O=C(NCc1ccc(F)cc1)c1nc(-c2ccc(F)cc2)c2cnccn12,14,3%,35µM*,12%
Cc1cc(C[C@@H]2COC[C@@H]2NC(=O)c2cc(CC(C)C)nc(N)n2)on1,26,-22%,32µM*,-17%
Cc1cc(C[C@@H]2COC[C@@H]2NC(=O)c2ccc(S(N)(=O)=O)cc2)on1,13,5%,i,12%
Cc1cn2nc(C(=O)NCc3cccc(Cl)c3)cc2c(N2CCCC2)n1,10,5%,25µM*,?
CCNC(=O)N[C@H]1CO[C@H]2[C@@H]1OC[C@@H]2Nc1nccc(-c2ccc(OC)cc2)n1,-7,-1%[87.6 µM],28µM*,-13%[87.6 µM]
CC(=O)N1CCN(c2cc(-c3noc([C@@H]4CCCN4Cc4ccccc4C)n3)ccn2)CC1,-8,?,20µM*,?
COc1ccc(CNC(=O)[C@@H]2Cc3nc[nH]c3CN2C(=O)NC2CCCCC2)cc1,-3,6%[87.6 µM],32µM*,34%[87.6 µM]
COc1cccc(-c2nc(NCc3cccnc3)ncc2C(=O)O)c1,11,4%,?,-16%
CCCn1nccc1C(=O)NCc1cccnc1Oc1ccc(C)nc1,-14,0%,32µM*,-3%
COCC(=O)N1CCN(C(=O)Nc2ccccc2)C[C@@H]1C(=O)N[C@@H](Cc1ccc(OC)cc1)C(=O)OC,-4,-1%,i,-12%
N#Cc1ccc(CN2CCn3c(nnc3-c3ccccc3)C2)cc1,-16,5%[87.6 µM],i,-1%[87.6 µM]
SMILES,IP6K1 inh,HEK293 viab,KDM5B inh,SNCA expr inh
CN(Cc1ccccn1)c1ccc(-c2nc(Cc3ccc(F)cc3)no2)cn1,1,-4%,?,33%
Cc1oc(-c2cccs2)nc1CN1CCCC(c2ccn[nH]2)C1 (centres undefined),3,-8%,28µM*,6%
O=C(Nc1ccccc1)c1cc2n(n1)CC(c1ccc(Br)cc1)OC2 (centres undefined),27,7%,32µM*,22%
CN1CCN(c2cc(=O)c3ccnc(-c4cccc(F)c4)c3o2)CC1,-8,-9%[87.6 µM],35µM*,21%[87.6 µM]
CN(C)C(=O)c1cc(C(C)(C)C)c2cccn2n1,-9,3%[87.6 µM],i,212%[87.6 µM]
Cc1noc(C)c1-c1cc2cc(C(C)C)oc2c(N2CCS(=O)(=O)CC2)n1,-16,4%[87.6 µM],32µM*,-1%[87.6 µM]
CC(C)NC(=O)c1nc(-c2ccsc2)c2cnccn12,2,-14%[87.6 µM],40µM*,-24%[87.6 µM]
CCc1noc(-c2cccn3c(CNC(=O)c4ccc(F)cc4Cl)nnc23)n1,2,7%,?,3%
